Test results from PubChem BioAssay (NCI).
Compounds without any hit were thinned out: in the full panel of roughly 83,000, 20% have a hit.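 Step 1: grow cells in 96-well plates. Step 2: add test compound at a single concentration. Step 3: incubate 48 h. Step 4: record percent growth.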 Unmarked numbers belong to inactive results. The source made the active and inactive calls. The calls were made as follows: active = growth percent below 10; inactive = the rest.

Tested on: A498 renal
Test: NCI-60 one-dose screen, 48 h (100 = growth as untreated, 0 = no growth, -100 = all killed)
Conditions: 10 µM unless noted

For `Clc1ccc2c(NCCCn3ccnc3)c3oc4ccccc4c3nc2c1`, the growth was 8.07% (active).
In the case of `O=C1Nc2cc(Cl)ccc2/C1=C\c1ccc(OCc2ccc(Br)cc2F)cc1`, the growth is reported as -75.8% (active).
For `CN(C)CCCOc1c2ccc(Cl)cc2nc2c1oc1ccc(Cl)cc12`, the growth was -6.7% (active).
With `CN1C(=O)N(c2ccccc2)C2N=C(N/N=C/c3ccccc3)SC21` (stereo not drawn) the growth was -18.8% (active).
`CC(C)(C)Nc1nc2c(OCCc3ccccc3)cccn2c1-c1cccc(F)c1` was tested, and the growth was -18.9% (active).

First: CCN1C(=S)N(CC)C2C1NN=C1SC(c3ccccc3)=CC(=O)N12 (stereo not drawn)
Second: CN1C(=S)N(C)C2C1NN=C1SC(c3ccccc3)=CC(=O)N12 (stereo not drawn)
The growth of the first is higher: 118% for the first, 103% for the second.

Compared with `COc1ccc(-c2csc(N/N=C/c3c(-c4ccc(S(C)(=O)=O)cc4)nc4ccccn34)n2)cc1`, `COc1ccc(C(=O)c2cc(C(=O)/C=C/c3c(Cl)cccc3Cl)c3cc(C)ccn23)cc1` is higher in growth: 85.9% for the first, 86.4% for the second.

Going from `CSCCC(C(=O)O)N1C(=O)/C(=C/c2ccc(O)c(O)c2)SC1=S` (stereo not drawn) to `CC1=C(C)C(=O)C(Nc2ccccc2)=C(Cl)C1=O`, the growth rises from 85.3% to 91.2%.

Going from `COc1ccc(NC2=CC(=O)C(C)=C(C)C2=O)cc1` to `COc1ccc(-c2nc3ccc(-c4nnc(SCC(=O)Nc5ccc(C(=O)/C=C/c6ccccc6)cc5)o4)cc3[nH]2)cc1OC`, the growth rises from 84.4% to 112%.

`Cn1cc(-c2cc(N)n3nc(-c4cn(C)c5ccc(F)cc45)cc3n2)c2cc(F)ccc21` showed a growth of 72.6%.

In the case of `C=CCSc1ccc2c(c1)C(N1CCNCC1)=Nc1ccccc1O2`, the growth is reported as 75.1% [8.25 µM].

Tested on: CCRF-CEM leukemia
Test: as above
Conditions: 10 µM unless noted

Compared with `COC(=O)C(Cc1ccccc1)NS(=O)(=O)/N=C1\NC(=O)NC1=C(Cl)Cl` (stereo not drawn), `Cn1c(SCC(=O)c2cccs2)nc2ccccc2c1=O` is higher in growth: 37.8% for the first, 80.3% for the second.

Going from `[Cl][Ru].c1ccc(-c2cccc(-c3ccccn3)n2)nc1.c1ccc(-c2ccnc3c2ccc2c(-c4ccccc4)ccnc23)cc1` to `Nc1cc(-c2c[nH]c3ccccc23)nc2cc(-c3c[nH]c4ccccc34)nn12`, the growth rises from 38% to 45.4%.

Compared with `COc1ccccc1/C=C/C=N/NC1=NC2C(S1)N(C)C(=O)N2C` (stereo not drawn), `CN1C(=O)N(c2ccccc2)C2N=C(N/N=C/c3ccccc3)SC21` (stereo not drawn) is higher in growth: 15.3% for the first, 17.1% for the second.

Compared with `O=C(c1ccc(O)cc1)C1[C@H](c2ccc(Cl)cc2)[C@@H](c2ccccc2)NC12C(=O)Nc1ccc(Cl)cc12` (stereo partly drawn), `O=C1Nc2cc(Cl)ccc2/C1=C\c1ccc(OCc2ccc(Br)cc2F)cc1` is lower in growth: 40.4% for the first, 12.9% for the second.

First: CC(C)Sc1nc(Nc2ccc(S(N)(=O)=O)cc2)c(C#N)c(-c2ccc(F)cc2)n1
Second: COc1ccc(-c2csc(N/N=C/c3c(-c4ccc(S(C)(=O)=O)cc4)nc4ccccn34)n2)cc1
The growth of the first is lower: 36.6% for the first, 94.2% for the second.

Compared with `Cc1nc2cnc(N)c(C#Cc3cncc(C(=O)Nc4ccc(Cl)c(C(F)(F)F)c4)c3)c2nc1C`, `CC(C)NC(=O)c1cc(-c2ccc(NC(=O)Nc3ccc(N4CCOCC4)c(C(F)(F)F)c3)cc2)nc2cccnc12` is higher in growth: 23.2% for the first, 44.3% for the second.

Compared with `CCN1C(=S)N(CC)C2C1N=C(SC)N2/N=C/C=C/c1ccccc1[N+](=O)[O-]` (stereo not drawn), `CCN1C(=S)N(CC)C2C1NN=C1SC(c3ccccc3)=CC(=O)N12` (stereo not drawn) is higher in growth: 93.1% for the first, 97.5% for the second.

First: COc1ccc(/C=N/NC(=O)c2[nH]c3ccc(Br)cc3c2-c2ccccc2)o1
Second: O=C(N/N=C/c1ccco1)c1[nH]c2ccc(Br)cc2c1-c1ccccc1
The growth of the first is lower: 15.4% for the first, 15.6% for the second.

First: COc1cc(/C=C/C(=O)c2ccccc2)ccc1Oc1nc(NCCO)nc(N2CCOCC2)n1
Second: COc1ccc(-c2nc3ccc(-c4nnc(SCC(=O)Nc5ccc(C(=O)/C=C/c6ccccc6)cc5)o4)cc3[nH]2)cc1OC
The growth of the first is lower: 30.3% for the first, 88.4% for the second.

Compared with `CS(=O)(=O)Nc1ccc(-c2nn(-c3ccc(S(C)(=O)=O)cc3)cc2/C=C/C(=O)c2ccc(NC(=O)CO[N+](=O)[O-])cc2)cc1`, `CS(=O)(=O)c1ccc(-c2nc3ccccn3c2/C=N/Nc2nc(-c3ccc(Br)cc3)cs2)cc1` is lower in growth: 111% for the first, 90.8% for the second.

Compared with `O=C(Nc1nc2ccc(O)cc2s1)c1cccc(C(F)(F)F)c1`, `CC(=NNc1ncnc2ccccc12)c1ccc(S(C)(=O)=O)cc1` is higher in growth: 31% for the first, 99.9% for the second.

Compared with `c1ccc2c(NCCCn3ccnc3)c3oc4ccccc4c3nc2c1`, `Clc1ccc2c(NCCCn3ccnc3)c3oc4ccccc4c3nc2c1` is higher in growth: 15% for the first, 37.4% for the second.

Going from `CSCCC(C(=O)O)N1C(=O)/C(=C/c2ccc(O)c(O)c2)SC1=S` (stereo not drawn) to `CN1C(=S)N(C)C2C1NN=C1SC(c3ccccc3)=CC(=O)N12` (stereo not drawn), the growth falls from 105% to 91%.

`COc1ccc(NC2=CC(=O)C(C)=C(C)C2=O)cc1` was tested, and the growth was 70.1%.

In the case of `COC1CCN(Cc2ccc3c(NNC(=O)c4cnccn4)nc4cc(F)ccc4n23)C1` (stereo not drawn), the growth is reported as 1.87% (active).
With `CC1=C(C)C(=O)C(Nc2ccccc2)=C(Cl)C1=O` the growth was 5.28% (active).
For `C#Cc1nc(C2=C(C)/C(=N/OCc3ccccc3)CC2)cs1`, the growth was -30.2% (active).
With `COc1cc(/C=C/C(=O)c2ccc(C(F)(F)F)cc2)ccc1Oc1nc(NCCO)nc(N2CCOCC2)n1` the growth was 4.08% (active).
`Cn1cc(-c2cc(N)n3nc(-c4cn(C)c5ccc(F)cc45)cc3n2)c2cc(F)ccc21` was tested, and the growth was 3.2% (active).
With `CC(C)(C)Nc1nc2c(OCCc3ccccc3)cccn2c1-c1cccc(F)c1` the growth was 3.62% (active).
